Active and inactive are the calls of the source. How the source made its calls: active means hit-call score of the fitted dose curve at least 0.9, where 1 is the maximum; inactive means score below 0.9.

This assay in a line: APR_HepG2_NuclearSize_72hr: Apredica 72-hour HepG2 Assay for Nuclear Size (AID 2282925). The settings on record: high-content imaging, actives raise or lower the signal. Here is the method:
APR_HepG2_72hr is a cell-based, multiplexed-readout assay that uses HepG2, a human liver cell line, with measurements taken at 72 hours after chemical dosing in a 384-well plate.APR_HepG2_NuclearSize_72hr is one of 10 assay component(s) measured or calculated from the APR_HepG2_72hr assay. It is designed to make measurements of cell phenotype, a form of morphology reporter, as detected with fluorescence intensity signals by HCS Fluorescent Imaging technology.Data from the assay component APR_HepG2_NuclearSize_72hr was analyzed into 1 assay endpoint. This assay endpoint, APR_HepG2_NuclearSize_72hr, was analyzed with bidirectional fitting relative to DMSO as the negative control and baseline of activity. Using a type of morphology reporter, measures of all nuclear dna for gain or loss-of-signal activity can be used to understand the signaling at the nuclear-level. Furthermore, this assay endpoint can be referred to as a primary readout, because this assay has produced multiple assay endpoints where this one serves a signaling function. To generalize the intended target to other relatable targets, this assay endpoint is annotated to the cell morphology intended target family, where the subfamily is organelle conformation.
Cells were treated with dimethyl sulfoxide (DMSO) as a solvent control at a final concentration of 0.5% v/v or with compounds in DMSO with a resulting final DMSO concentration of 0.5% v/v. Compound treatment was done at concentrations of 0.39, 0.78, 1.56, 3.12, 6.24, 12.5, 25, 50, 100, and 200 uM in duplicate on each plate. Cells were treated with compounds for 1, 24, or 72 hr. Carbonyl […] m-chloro-phenylhydrazone (CCCP) and taxol were used as positive controls for mitochondrial function and cytoskeletal stability, respectively; DMSO served as the negative control for this experiment. Cells were fixed by the direct addition of 50 uL formaldehyde in Hank's Balanced Salt Solution (HBSS) to a final concentration of 3.7%. After incubation in the fixation medium for 30 min at room temperature (293-298 K), cells were rinsed twice with HBSS and treated with cell permeabilization buffer (16 uL of 0.5% Triton X-100) for 10 min at room temperature (293-298 K) before labeling. For mitochondrial membrane potential and mitochondrial measurements, pre-fixed cells were incubated with 50 uL of MitoTracker Red CMXRos (Invitrogen) at a concentration of 250 nM for 30 min before fixation. In the remaining cases, post-fixed cells were labeled by incubation with a multiplexed mixture of primary antibodies in HBSS for 60 min at room temperature (293-298 K) to detect immunoreactivity of c-Jun (1:500), phospho-histone H3 (1:100), phospho-histone H2A.x (1:200), p53 (1:400), alpha-tubulin (1:200) and Hoechst 33342 (2 ug/mL). Cells were labeled for multiplexed imaging on two separate plates: a) Hoechst 33342, MitoTracker Red, phospho-histone H3, and alpha-tubulin, and b) Hoechst 33342, phospho-histone H2A.x, and c-Jun. A final rinse with HBSS (50 uL) was performed before analysis. The primary and secondary antibodies for the proteins were phospho-histone H3 (rabbit anti-phospho-histone H3 and FITC-donkey anti-rabbit IgG), phospho-histone H2A.x (mouse anti-phospho-histone H2A.x and FITC-donkey anti-mouse IgG), c-Jun (rabbit anti-phospho-c-Jun and Cy3-donkey anti-rabbit IgG), p53 (sheep anti-p53 and Cy5-donkey anti-sheep IgG), alpha-tubulin (mouse anti-alpha-tubulin and Cy5-donkey anti-mouse IgG). These antibodies are available as the CellCiphr HepG2 assay kit (Millipore).Digital images of each well were captured using a Cellomics ArrayScan VTI (Thermo Scientific Cellomics) (0.8 NA objective, 0.63x optical coupler, and XF-93 filter set) at 20x magnification. The images were acquired using the autofocus feature of the ArrayScan instrument, which entails the following steps. First, the camera focuses on channel 1 (Hoechst 33342), where nuclei are identified. Second, a Z offset of 1 um is used for capturing mitochondria (MitoTracker Red). […]
As for `CCC(=O)C(CC(C)N(C)C)(c1ccccc1)c1ccccc1` (stereo not drawn), the call was inactive.

`CC(C)(C)CC(C)(C)c1ccc(O)cc1`: the result was inactive.

Regarding `Oc1cccc2cccnc12`, the molecule was called inactive.

Regarding `CC12CC1(C)C(=O)N(c1cc(Cl)cc(Cl)c1)C2=O` (stereo not drawn), the result was inactive.

With `ClCC(Cl)CCl`, the molecule was classed as inactive.

With `CCN1CCC2(CC1)COc1cc3c(cc12)N(C(=O)c1ccc(-c2ccc(-c4nnc(C)o4)cc2C)cc1)CC3`, the result was inactive.

For `O=C(O)C(F)(F)C(F)(F)C(F)(F)C(F)(F)C(F)(F)C(F)(F)F`, the AC50 was 6.95 µM (active).

Regarding `O=C(O)C(F)(F)C(F)(F)C(F)(F)C(F)(F)C(F)(F)C(F)(F)C(F)(F)C(F)(F)C(F)(F)C(F)(F)F`, the molecule was classed as inactive.

`O=C(Nc1ccc2[nH]ccc2c1)c1cc2cc(F)ccc2n1Cc1cccc(F)c1`: the outcome was inactive.

For `C=CC(=O)OCCCCCC(C)C`, the call was inactive.

With `Cn1sc(Cl)cc1=O`, the molecule was called inactive.

Consider `CC(C)(OO)c1ccccc1`, for which the call was inactive.

Take `NC(=O)O`: the half-maximal activity concentration (AC50) was 23.5 µM (active).

In the case of `C[C@]12CCC(=O)C[C@@H]1CC[C@@H]1[C@@H]2CC[C@]2(C)[C@@H](O)CC[C@@H]12`, the result was inactive.

Regarding `C[C@@H]1C[C@@H]([C@H](O)CC2CC(=O)NC(=O)C2)C(=O)[C@@H](C)C1`, the outcome was inactive.

For the molecule `CC(C)(C)c1cc(O)ccc1O`, the AC50 was 110 µM (active).

Take `COc1cc(-c2ccc(N)c(OC)c2)ccc1N`: the molecule was called inactive.

As to `CCCCCCCCc1ccc(O)cc1`, the outcome was inactive.

Turning to `O=C1C2(Cl)C3(Cl)C4(Cl)C(Cl)(Cl)C5(Cl)C3(Cl)C1(Cl)C5(Cl)C24Cl` (stereo not drawn), the half-maximal activity concentration (AC50) was 24.1 µM (active).

With `Cc1ccccc1N`, the result was inactive.

For `O=C(O)C(Cl)(Cl)Cl`, the molecule was classed as inactive.

In the case of `CC(=O)[O][Hg][c]1ccccc1`, the call was inactive.

For `CN(C)N=O`, the call was inactive.

Take `ClC1(Cl)C2(Cl)C3(Cl)C4(Cl)C(Cl)(Cl)C5(Cl)C3(Cl)C1(Cl)C5(Cl)C24Cl` (stereo not drawn): the molecule was classed as inactive.

Turning to `C=C(C)C(=O)[O][Sn]([CH2]CCC)([CH2]CCC)[CH2]CCC`, the AC50 is 0.0558 µM (active).

For the molecule `O=c1[nH]c(=O)[nH]c(=O)[nH]1`, the outcome was inactive.

As for `CCC(C)(C)c1ccc(O)c(C(C)(C)CC)c1`, the call was inactive.

Turning to `CC(C)(c1ccccc1)c1ccc(O)c(C(C)(C)c2ccccc2)c1`, the outcome was inactive.

Values taken from PubChem BioAssay (EPA / NIEHS).
